Experimental data reported in PubChem BioAssay (NCI).
This is part of a sample that, as a whole, favours compounds with a hit. Of some 83,000 tested, about 20% had one in any assay.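 Cells were grown in 96-well plates and exposed to the test compound at a single concentration for 48 hours; results are reported as percent growth, with values below 10 considered active.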 A number with no mark means an inactive call. Active and inactive are the calls of the source.

test system: CAKI-1 renal; assay: NCI-60 one-dose screen, 48 h (100 = growth as untreated, 0 = no growth, -100 = all killed); details: 10 µM unless noted

Compound	growth
N#Cc1c(-c2ccccc2)cc(-c2ccccc2)n(CCCCCC(=O)Nc2ccccc2N)c1=O	29.7%
CC1(c2ccccc2O)NN=C(/N=C/c2cccc([N+](=O)[O-])c2)N1C(Cc1c[nH]c2ccccc12)C(=O)O (centres undefined)	93.7%
O=C(OCc1ccc2c(Cl)cc(Cl)c(O)c2n1)n1cncn1	13.6%
Clc1ccc(CNc2c3ccccc3nc3ccccc23)cc1	41.4%
CCSc1nc(NC)c2cc(-c3ccc(C(F)(F)F)cc3)ccc2n1	96.3%
CCCCCCCCCCCCCCCCCCOc1ccccc1CC(=O)OCC[N+]1(C)CCCC1	30.9%
O=C(c1ccc(-c2ccccc2)cc1)c1ccc([N+](=O)[O-])cc1	88.1%
O=C1Nc2ccccc2/C1=C\c1nc(-c2ccccc2F)n2ccccc12	-13.9% (active)
O=C(OCc1ccc2cccc(O)c2n1)N1CCN(C(=O)c2cc3cc(F)ccc3[nH]2)CC1	-97.8% (active)
O=C(NNc1nccc(Nc2ccc(S(=O)(=O)Nc3ccncc3)cc2)n1)c1ccccc1	92.8%

test system: A498 renal; assay: as above; details: 10 µM unless noted

Compound	growth
CC(=O)OC[C@]12CCC(C)(C)C[C@H]1[C@@]1(O)[C@H](O)C[C@@H]3[C@@]4(C)CCCNC(C)(C)[C@@H]4CC[C@@]3(C)[C@]1(C)CC2	86.5%
COC(C(=O)[C@@H](O)[C@@H](C)O)[C@@H]1Cc2cc3cc(O[C@H]4C[C@@H](O[C@H]5C[C@@H](O)[C@H](O)C(C)O5)[C@H](O)C(C)O4)cc(O)c3c(O)c2C(=O)[C@H]1O[C@H]1C[C@@H](O[C@H]2C[C@@H](O[C@H]3C[C@@H](OC)[C@H](O)C(C)O3)[C@@H](O)C(C)O2)[C@H](O)C(C)O1 (some centres undefined)	-5.04% (active)
O=C1CNC(c2ccccc2)C(c2ccccc2)N1 (centres undefined)	74.7%
CCc1n(Cc2ccc3ccccc3c2)cc[n+]1Cc1ccc2ccccc2c1	21.8%
O=C(/C=C/c1ccc(Cl)cc1)c1cccc(Nc2nc(Nc3ccccc3)nc(Nc3ccccc3)n2)c1	95.2%
C=C1C(=O)O[C@H]2[C@H]1CC/C(COC(=O)NCc1cc[nH]c1)=C\CC[C@@]1(C)O[C@@H]21	104%
CN1CCN(C(=O)c2ccc(NC(=O)Nc3ccc(-c4nc(N5CCOCC5)c5cccn5n4)cc3)cc2)CC1	-51.5% (active)
O=C1c2cccnc2C(=O)c2c1c(C(=O)NCCn1ccnc1)c1ccccn21	57.3%
Cc1nn(-c2ccccc2)c(Oc2ccccn2)c1-c1nc2ccccc2s1	106%
CCN(CC)c1nc(SCc2ccccc2Cl)ncc1C	91.2%
COc1cc(-c2nc3cc(Cl)c(Cl)cc3[nH]2)ccc1OCC(=O)N=Nc1c(O)[nH]c2ccc([N+](=O)[O-])cc12	109%
Brc1c2c(c(Br)c3ccccc13)CCCC2	94.6%
CC1(C)CC2=C3C=C[C@@H]4[C@@]5(C)CCC(=O)C(C)(C)[C@@H]5CC[C@@]4(C)[C@]3(C)CC[C@@]2(C(=O)O)CC1=O	42.1%
O=S(=O)(NCCNc1nccc(-c2c(-c3cccc(F)c3)nc3occn23)n1)c1ccc(Br)cc1	81.3%
COc1ccc(-c2cc(-c3ccc(Cl)cc3)c(C#N)c(=O)n2CCCCC(=O)Nc2ccccc2N)cc1	20.9%
COc1ccc2c3c([nH]c2c1)C(=O)c1nc(C)ccc1C3=O	67.6%
Cc1c(-n2nnc(-c3nc4ccccc4s3)c2N)c(=O)n(-c2ccccc2)n1C	112%
COc1ccc(/C=C2\COc3ccc(O)c(O)c3C2=O)cc1	24.4%
O=C1c2cccnc2C(=O)c2c1c(C(=O)NCCCN1CCCCC1)c1ccccn21	-78.1% (active)
Cc1ccc(CNc2ccc(Cl)cc2NCc2ccc(C)c(O)c2)cc1O	82.2%

Compound	growth
Cc1ccc(Sc2nnc(/N=C3\C(=O)Nc4ccccc43)s2)cc1	93.6%
O=C(Cn1cc(CN2CCCCCC2)nn1)Nc1ccc2c(ccn2Cc2ccccc2)c1	95.2%
Cc1noc(C)c1C(=O)OCc1coc2ccccc2c1=O	104%
S=C1CCSC(=S)N1CCCN1C(=S)CCSC1=S	102%
Oc1ccc(CCn2c(O)c(/C=C3\CN=c4ccccc4=N3)sc2=S)cc1	37.3%
COc1ccc(-c2nnc3n(C)c(=O)c4ccccc4n23)cc1N	-8.12% (active)
Cn1cccc1C(=O)C1C(c2cccc([N+](=O)[O-])c2)C2C3CCCCC3CN2C12C(=O)Nc1ccc(Cl)cc12 (centres undefined)	86%
CCOC(=O)C#Cc1c(C(=O)OCC)nnn1[C@@H]1O[C@H](CO)[C@H]2OC3(CCCCC3)O[C@H]21	110%
O=[N+]([O-])c1ccc(N/N=C(/C(=N/Nc2ccc([N+](=O)[O-])cc2)c2ccccc2)c2ccccc2)cc1	101%
N#Cc1c(-c2ccccc2)cc(-c2ccccc2)n(CCCCCC(=O)Nc2ccccc2N)c1=O	96.7%
CC1(c2ccccc2O)NN=C(/N=C/c2cccc([N+](=O)[O-])c2)N1C(Cc1c[nH]c2ccccc12)C(=O)O (centres undefined)	90.9%
O=C(OCc1ccc2c(Cl)cc(Cl)c(O)c2n1)n1cncn1	64.9%
Clc1ccc(CNc2c3ccccc3nc3ccccc23)cc1	20.8%
CCSc1nc(NC)c2cc(-c3ccc(C(F)(F)F)cc3)ccc2n1	112%
CCCCCCCCCCCCCCCCCCOc1ccccc1CC(=O)OCC[N+]1(C)CCCC1	60.7%
O=C(c1ccc(-c2ccccc2)cc1)c1ccc([N+](=O)[O-])cc1	124%
O=C1Nc2ccccc2/C1=C\c1nc(-c2ccccc2F)n2ccccc12	-10.4% (active)
O=C(OCc1ccc2cccc(O)c2n1)N1CCN(C(=O)c2cc3cc(F)ccc3[nH]2)CC1	17.5%
O=C(NNc1nccc(Nc2ccc(S(=O)(=O)Nc3ccncc3)cc2)n1)c1ccccc1	103%
